Results filed as inconclusive are left out. Where a call stands in place of a potency, no number is given. Unmarked numbers belong to inactive results. Activity calls are given as the source filed them. Calls follow the shape of the dose curve; as a rule, active = well fitted curve in the direction sought with a large enough effect in the repeat runs; inconclusive = weak or mixed curves; inactive = no such curve, though single readings can be large; an effect the other way counts as inactive or inconclusive.
What was measured:
[1] = qHTS RealTime-Glo MT Cell Viability Assay in HEK293 cells - 16 hour (AID 1224872); also: nearly all actives have a fitted effect of over 50% in size; also: potency is read from the fitted curve at half-maximal effect
Outline: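 Cells + reagent dispensed (600 cells/well, HEK293) → 5 h at 37 C/5% CO2 → 23 nL compound in DMSO pinned → 40 h at 37 C → luminescence read at 0, 8, 16, 24, 32, 40 h.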

[2] = qHTS RealTime-Glo MT Cell Viability Assay in HepG2 cells - 8 hour (AID 1224873); also: nearly all actives have a fitted effect of over 55% in size
Outline: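 HepG2 cells mixed with RealTime-Glo MT reagents (NanoLuc plus cell-permeant prosubstrate) were seeded at 600 cells/well, incubated 5 h at 37 C/5% CO2, then pinned with compounds in DMSO; nonlytic luminescence tracked viability during 40 h treatment.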

[3] = qHTS RealTime-Glo MT Cell Viability Assay in HEK293 cells - 40 hour (AID 1224874); settings: RealTime-Glo luminescence; max response: stronger effect = lower value; also: nearly all actives have a fitted effect of over 50% in size; also: potency is read from the fitted curve at half-maximal effect
Outline: (§1)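 qHTS format; HEK293 cells with NanoLuc/prosubstrate reagent, 37 C/5% CO2 for 5 h pre-dosing; compounds 23 nL in DMSO; luminescence at each time point reflects viable cells.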

[4] = A CellTox Green Cytotoxicity Assay to monitor cytotoxicity in HEK293 cells - 24 hour (AID 1224875); also: series mostly up to about 77 µM; nearly all actives have a fitted effect of over 45% in size
Outline: (§2)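 Each value comes from one timepoint of a single continuous run in which HEK293 cells with CellTox Green were exposed to compound for up to 40 h at 37 C, dye fluorescence rising with cell death.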

[5] = A CellTox Green Cytotoxicity Assay to monitor cytotoxicity in HepG2 cells - 16 hour (AID 1224876); also: nearly all actives have a fitted effect of over 45% in size
Outline: (§3)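 Continuous culture of HepG2 cells with a membrane-impermeant DNA dye; rising fluorescence marks dead cells. Compound exposure lasted up to 40 h at 37 C, with reads every 8 h from 0 h.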

[6] = qHTS RealTime-Glo MT Cell Viability Assay in HepG2 cells - 32 hour (AID 1224877); also: nearly all actives have a fitted effect of over 55% in size
Outline: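 Real-time, nonlytic viability: 600 HepG2 cells/well mixed with NanoLuc enzyme plus prosubstrate; 5 h settle, compound (DMSO) added by pintool; luminescence monitored over 40 h at 37 C.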

[7] = A CellTox Green Cytotoxicity Assay to monitor cytotoxicity in HepG2 cells - 24 hour (AID 1224878); also: nearly all actives have a fitted effect of over 45% in size
Outline: as §3

[8] = A CellTox Green Cytotoxicity Assay to monitor cytotoxicity in HepG2 cells - 40 hour (AID 1224879); also: nearly all actives have a fitted effect of over 40% in size; also: potency is read from the fitted curve at half-maximal effect
Outline: as §3

[9] = qHTS RealTime-Glo MT Cell Viability Assay in HEK293 cells - 0 hour (AID 1224880); also: top concentration of the series differs between compounds; nearly all actives have a fitted effect of over 45% in size
Outline: as §1

[10] = A CellTox Green Cytotoxicity Assay to monitor cytotoxicity in HEK293 cells - 32 hour (AID 1224881); also: nearly all actives have a fitted effect of over 40% in size
Outline: as §2

| Structure (SMILES) | Potency [1] | Potency [2] | max response [3] | Potency [4] | Potency [5] | Potency [6] | Potency [7] | Potency [8] | Potency [9] | Potency [10] | Potency [3] |
| --- | --- | --- | --- | --- | --- | --- | --- | --- | --- | --- | --- |
| CC1=CC[C@H](C(C)C)C=C1 | inactive | inactive | -3.46% | inactive | inactive | inactive | inactive | inactive | inactive | inactive |  |
| CCOC(=O)c1cccnc1 | inactive | inactive | 1.88% | inactive | inactive | inactive | inactive | inactive | inactive | inactive |  |
| CCCCC(CC)COC(=O)COc1ccc(Cl)cc1Cl (centres undefined) | inactive | inactive | 11% | inactive | inactive | inactive | inactive | inactive | inactive | inactive |  |
| CC(C)(CO)[N+](=O)[O-] | inactive | inactive | 3.49% | inactive | inactive | inactive | inactive | inactive |  | inactive |  |
| CCCCCCCC/C=C\CCCCCCCC(=O)OCC | inactive | inactive | 4.58% | inactive | inactive | inactive | inactive | inactive | inactive | inactive |  |
| Nc1ncn([C@H]2C[C@H](O)[C@@H](CO)O2)c(=O)n1 | inactive | inactive | 2.14% | inactive | inactive | inactive | inactive | inactive | inactive | inactive |  |
| COC(C)OC | inactive | inactive | 5.31% | inactive | inactive | inactive |  | inactive | inactive | inactive |  |
| CC(C)(C)OCC1CO1 (centres undefined) | inactive | inactive | -2.11% | inactive | inactive | inactive | inactive | inactive |  | inactive |  |
| CCC(CC)Nc1ccc(C)c(C)c1 | inactive | inactive | 12.5% | inactive | inactive | inactive |  | inactive | inactive | inactive |  |
| COCCCN1CCC(NC(=O)c2cc(Cl)c(N)c3c2OCC3)CC1 | inactive | inactive | -14% | inactive | inactive | inactive | inactive | inactive |  | inactive |  |
| CC1(c2ccccc2)OC(C(=O)O)=CC1=O (centres undefined) | inactive | inactive | 2.42% | inactive | inactive | inactive | inactive | inactive | inactive | inactive |  |
| c1cc(CCCc2ccncc2)ccn1 | inactive | inactive | -17.4% | inactive | inactive | inactive | inactive | inactive | inactive | inactive |  |
| CCn1cc(C(=O)O)c(=O)c2cnc(N3CCNCC3)nc21 | inactive | inactive | 6.48% | inactive | inactive | inactive |  | inactive | inactive | inactive |  |
| C=CCOc1ccccc1OCC(O)CNC(C)C (centres undefined) | inactive | inactive | 4.45% | inactive | inactive | inactive |  | inactive | inactive | inactive |  |
| COc1ccc(-c2nc3ccc(C4=NNC(=O)CC4C)cc3[nH]2)cc1 (centres undefined) | 9.52 µM (active) | inactive |  | inactive | inactive | inactive | inactive | 21.3 µM (active) |  | inactive | 7.56 µM (active) |
| CC1=CC=C(C(C)C)CC1 | inactive | inactive | 1.32% | inactive | inactive | inactive | inactive | inactive | inactive | inactive |  |
| COc1ccc(C(=O)N2CCN(CC(=O)N3CCOCC3)CC2)cc1 | inactive | inactive | 2.37% | inactive | inactive | inactive |  | inactive | inactive | inactive |  |
| CCC(C)(C)CC | inactive | inactive | -9.85% | inactive | inactive | inactive |  | inactive | inactive | inactive |  |
| O=[N+]([O-])c1ccc(NCCO)c(OCCO)c1 | inactive | inactive | -13.3% | inactive | inactive | inactive | inactive | inactive |  | inactive |  |
